# Measurements reported in PubChem BioAssay (Tox21).
# Values without a mark were called inactive. Inconclusive results are not listed. A call without a number means that no potency is given here. Activity calls are given as the source filed them. Calls follow the shape of the dose curve; as a rule, active = well fitted curve in the direction sought with a large enough effect in the repeat runs; inconclusive = weak or mixed curves; inactive = no such curve, though single readings can be large; an effect the other way counts as inactive or inconclusive.
# Legend:
# [1] = qHTS RealTime-Glo MT Cell Viability Assay in HEK293 cells - 16 hour (AID 1224872); also: nearly all actives have a fitted effect of over 50% in size; also: potency is read from the fitted curve at half-maximal effect; as to activity change, negative = cytotoxicity: top concentration of the series differs between compounds
# Procedure, shortened: (§1)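 Assay medium contained NanoLuc luciferase plus cell-permeant prosubstrate, added with HEK293 cells at 600 cells/well. After 5 h at 37 C/5% CO2 compounds were added; plates stayed at 37 C for 40 h with serial luminescence reads.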
# [2] = qHTS RealTime-Glo MT Cell Viability Assay in HepG2 cells - 8 hour (AID 1224873); also: nearly all actives have a fitted effect of over 55% in size; also: potency is read from the fitted curve at half-maximal effect
# Procedure, shortened: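 HepG2 cells mixed with RealTime-Glo MT reagents (NanoLuc plus cell-permeant prosubstrate) were seeded at 600 cells/well, incubated 5 h at 37 C/5% CO2, then pinned with compounds in DMSO; nonlytic luminescence tracked viability during 40 h treatment.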
# [3] = qHTS RealTime-Glo MT Cell Viability Assay in HEK293 cells - 40 hour (AID 1224874); settings: RealTime-Glo luminescence; max response: active compounds read low; also: nearly all actives have a fitted effect of over 50% in size; also: potency is read from the fitted curve at half-maximal effect
# Procedure, shortened: (§2)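 Luminescence readout at each listed time point; HEK293, 600 cells/well, RealTime-Glo MT reagent added with cells; compounds pinned (23 nL in DMSO) after 5 h at 37 C; continuous culture at 37 C.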
# [4] = A CellTox Green Cytotoxicity Assay to monitor cytotoxicity in HEK293 cells - 24 hour (AID 1224875); also: nearly all actives have a fitted effect of over 45% in size; also: potency is read from the fitted curve at half-maximal effect; as to activity change: series mostly up to about 77 µM
# Procedure, shortened: (§3)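 Read-out: fluorescence of a cell-impermeant cyanine dye staining DNA of dead cells, proportional to cytotoxicity. HEK293, 600 cells/well with reagent, compound (23 nL DMSO) added after 5 h; reads at 0, 8, 16, 24, 32, 40 h.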
# [5] = A CellTox Green Cytotoxicity Assay to monitor cytotoxicity in HepG2 cells - 16 hour (AID 1224876); also: nearly all actives have a fitted effect of over 45% in size; also: potency is read from the fitted curve at half-maximal effect
# Procedure, shortened: (§4)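 HepG2, 600 cells/well premixed w/ CellTox Green; 5 h settle, 37 C/5% CO2; pintool cpd add (DMSO); 37 C, 40 h; fluorescence read at 0, 8, 16, 24, 32, 40 h.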
# [6] = qHTS RealTime-Glo MT Cell Viability Assay in HepG2 cells - 32 hour (AID 1224877); also: nearly all actives have a fitted effect of over 55% in size; also: potency is read from the fitted curve at half-maximal effect
# Procedure, shortened: (§5)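 qHTS, HepG2, 600 cells/well, RealTime-Glo (NanoLuc + prosubstrate) added with cells; 5 h preincubation; DMSO compound addition; 37 C; luminescence at 0/8/16/24/32/40 h.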
# [7] = A CellTox Green Cytotoxicity Assay to monitor cytotoxicity in HepG2 cells - 40 hour (AID 1224879); also: nearly all actives have a fitted effect of over 40% in size; also: potency is read from the fitted curve at half-maximal effect
# Procedure, shortened: as §4
# [8] = qHTS RealTime-Glo MT Cell Viability Assay in HEK293 cells - 0 hour (AID 1224880); also: top concentration of the series differs between compounds; nearly all actives have a fitted effect of over 45% in size
# Procedure, shortened: as §2
# [9] = A CellTox Green Cytotoxicity Assay to monitor cytotoxicity in HEK293 cells - 32 hour (AID 1224881); also: nearly all actives have a fitted effect of over 40% in size; also: potency is read from the fitted curve at half-maximal effect
# Procedure, shortened: as §3
# [10] = A CellTox Green Cytotoxicity Assay to monitor cytotoxicity in HepG2 cells - 0 hour (AID 1224882); also: nearly all actives have a fitted effect of over 35% in size
# Procedure, shortened: as §4
# [11] = A CellTox Green Cytotoxicity Assay to monitor cytotoxicity in HepG2 cells - 32 hour (AID 1224883); also: nearly all actives have a fitted effect of over 50% in size; also: potency is read from the fitted curve at half-maximal effect
# Procedure, shortened: as §4
# [12] = A CellTox Green Cytotoxicity Assay to monitor cytotoxicity in HEK293 cells - 8 hour (AID 1224884); also: nearly all actives have a fitted effect of over 35% in size
# Procedure, shortened: as §3
# [13] = qHTS RealTime-Glo MT Cell Viability Assay in HepG2 cells - 16 hour (AID 1224885); also: nearly all actives have a fitted effect of over 50% in size; also: potency is read from the fitted curve at half-maximal effect
# Procedure, shortened: as §5
# [14] = qHTS RealTime-Glo MT Cell Viability Assay in HEK293 cells - 24 hour (AID 1224886); also: nearly all actives have a fitted effect of over 50% in size; also: potency is read from the fitted curve at half-maximal effect; as to activity change, negative = cytotoxicity: top concentration of the series differs between compounds
# Procedure, shortened: as §1
# [15] = qHTS RealTime-Glo MT Cell Viability Assay in HEK293 cells - 8 hour (AID 1224887); also: nearly all actives have a fitted effect of over 50% in size; also: potency is read from the fitted curve at half-maximal effect; as to activity change, negative = cytotoxicity: top concentration of the series differs between compounds
# Procedure, shortened: as §2
# [16] = qHTS RealTime-Glo MT Cell Viability Assay in HepG2 cells - 0 hour (AID 1224889); also: nearly all actives have a fitted effect of over 50% in size
# Procedure, shortened: as §5
# [17] = A CellTox Green Cytotoxicity Assay to monitor cytotoxicity in HepG2 cells - 8 hour (AID 1224890); also: nearly all actives have a fitted effect of over 45% in size; also: potency is read from the fitted curve at half-maximal effect
# Procedure, shortened: as §4
# [18] = qHTS assay to identify small molecule antagonists of the estrogen receptor alpha (ER-alpha) signaling pathway using the BG1 cell line in the presence of 0.1 nM 17-beta-estradiol - cell viability counter screen (AID 1259241); also: nearly all actives have a fitted effect of over 40% in size; also: potency is read from the fitted curve at half-maximal effect
# Procedure, shortened: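 VM7Luc4E2, 4,000 cells/well, phenol red-free medium + 10% charcoal-stripped FBS; 24 hr plating; cpd + 0.1 nM E2 final, 22 hr 37C/5% CO2; CellTiter-Fluor 30 min, fluorescence.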
# [19] = A CellTox Green Cytotoxicity Assay to monitor cytotoxicity in HEK293 cells - 16 hour (AID 1224888); also: nearly all actives have a fitted effect of over 35% in size
# Procedure, shortened: as §3
# [20] = A CellTox Green Cytotoxicity Assay to monitor cytotoxicity in HepG2 cells - 24 hour (AID 1224878); also: nearly all actives have a fitted effect of over 45% in size
# Procedure, shortened: as §4
smiles,measurement,setting,value
Cc1ccc([N+](=O)[O-])[c]2c1[O][Hg]2,Potency,[1],3380 nM (active)
same,Potency,[2],2130 nM (active)
same,Potency,[3],3010 nM (active)
same,Potency,[4],1510 nM (active)
same,Potency,[5],3010 nM (active)
same,Potency,[6],2390 nM (active)
same,Potency,[7],1900 nM (active)
same,Potency,[8],inactive
same,Potency,[9],674 nM (active)
same,Potency,[10],inactive
same,Potency,[11],2130 nM (active)
same,Potency,[12],inactive
same,Potency,[13],2390 nM (active)
same,Potency,[14],3380 nM (active)
same,Potency,[15],3790 nM (active)
same,Potency,[16],inactive
same,Potency,[17],3790 nM (active)
same,Potency,[18],9440 nM (active)
CC(=O)[O-].CC(=O)[O-].CC(=O)[O-].[Sb+3],"activity change, negative = cytotoxicity",[1],1.77% [at 2.72 µM]
same,"viability change, negative = cytotoxic",[2],-4.57% [at 2.72 µM]
same,max response,[3],11.6%
same,activity change,[4],"1.85% [at 2.72 µM, active compounds read high]"
same,cytotoxicity increase,[5],-16% [at 2.72 µM]
same,"activity change, negative = cytotoxic",[6],8.41% [at 2.72 µM]
same,cytotoxicity increase,[7],-22.4% [at 2.72 µM]
same,"activity change, negative = cytotoxicity",[8],-11.8% [at 2.72 µM]
same,cytotoxicity increase,[9],3.11% [at 2.72 µM]
same,cytotoxicity,[10],-11% [at 2.72 µM]
same,cytotoxicity increase,[11],-22.1% [at 2.72 µM]
same,cytotoxicity increase,[12],-0.782% [at 2.72 µM]
same,"activity change, negative = cytotoxic",[13],-7.09% [at 2.72 µM]
same,"activity change, negative = cytotoxicity",[14],5.82% [at 2.72 µM]
same,"activity change, negative = cytotoxicity",[15],-4.44% [at 2.72 µM]
same,activity change,[19],"0.422% [at 2.72 µM, active compounds read high]"
same,cytotoxicity increase,[17],-8.87% [at 2.72 µM]
same,"activity change, negative = cytotoxicity",[18],-1.06% [at 3.27 µM]
O=C(O)CCCCCCNC1c2ccccc2CCc2ccccc21,Potency,[1],inactive
same,Potency,[2],inactive
same,max response,[3],11.4%
same,Potency,[4],inactive
same,Potency,[5],inactive
same,Potency,[20],inactive
same,Potency,[7],inactive
same,Potency,[8],inactive
same,Potency,[9],inactive
same,Potency,[10],inactive
same,Potency,[11],inactive
same,Potency,[12],inactive
same,Potency,[13],inactive
same,Potency,[14],inactive
same,Potency,[15],inactive
same,Potency,[19],inactive
same,Potency,[16],inactive
same,Potency,[17],inactive
same,Potency,[18],inactive
CC(=O)C(Cl)C(=O)N(C)C (stereo unspecified),Potency,[1],inactive
same,Potency,[2],inactive
same,max response,[3],3.79%
same,Potency,[4],inactive
same,Potency,[5],inactive
same,Potency,[6],inactive
same,Potency,[20],inactive
same,Potency,[7],inactive
same,Potency,[8],inactive
same,Potency,[10],inactive
same,Potency,[12],inactive
same,Potency,[13],inactive
same,Potency,[14],inactive
same,Potency,[15],inactive
same,Potency,[19],inactive
same,Potency,[17],inactive
CCCCC/C=C\C/C=C\C/C=C\C/C=C\CCCC(=O)NCC(=O)O,Potency,[1],inactive
same,Potency,[2],inactive
same,max response,[3],-10.5%
same,Potency,[4],inactive
same,Potency,[5],inactive
same,Potency,[6],inactive
same,Potency,[20],inactive
same,Potency,[7],inactive
same,Potency,[9],inactive
same,Potency,[12],inactive
same,Potency,[13],inactive
same,Potency,[14],inactive
same,Potency,[15],inactive
same,Potency,[17],inactive
same,Potency,[18],inactive
O=c1[nH]c(Cl)c(Cl)cc1Cl,Potency,[1],inactive
same,Potency,[2],inactive
same,max response,[3],0.811%
same,Potency,[4],inactive
same,Potency,[5],inactive
same,Potency,[6],inactive
same,Potency,[7],inactive
same,Potency,[8],inactive
same,Potency,[9],inactive
same,Potency,[10],inactive
same,Potency,[12],inactive
same,Potency,[13],inactive
same,Potency,[14],inactive
same,Potency,[15],inactive
same,Potency,[19],inactive
same,Potency,[16],inactive
same,Potency,[17],inactive
same,Potency,[18],inactive
N#CSCc1ccccc1,Potency,[1],inactive
same,Potency,[2],inactive
same,max response,[3],-24.3%
same,Potency,[4],inactive
same,Potency,[5],inactive
same,Potency,[20],inactive
same,Potency,[7],inactive
same,Potency,[8],inactive
same,Potency,[9],inactive
same,Potency,[10],inactive
same,Potency,[11],inactive
same,Potency,[12],inactive
same,Potency,[13],inactive
same,Potency,[14],inactive
same,Potency,[15],inactive
same,Potency,[19],inactive
same,Potency,[16],inactive
same,Potency,[17],inactive
CCN(CC)CCN1C(=O)CN=C(c2ccccc2F)c2cc(Cl)ccc21,Potency,[1],inactive
same,Potency,[2],inactive
same,max response,[3],-8.22%
same,Potency,[4],inactive
same,Potency,[5],inactive
same,Potency,[6],inactive
same,Potency,[7],inactive
same,Potency,[8],inactive
same,Potency,[9],inactive
same,Potency,[10],inactive
same,Potency,[11],inactive
same,Potency,[12],inactive
same,Potency,[13],inactive
same,Potency,[14],inactive
same,Potency,[15],inactive
same,Potency,[16],inactive
same,Potency,[17],inactive
same,Potency,[18],inactive
CC(Cc1ccc2c(c1)OCO2)NO (stereo unspecified),Potency,[1],inactive
same,Potency,[2],inactive
same,max response,[3],0.458%
same,Potency,[4],inactive
same,Potency,[5],inactive
same,Potency,[6],inactive
same,Potency,[20],inactive
same,Potency,[7],inactive
same,Potency,[8],inactive
same,Potency,[9],inactive
same,Potency,[11],inactive
same,Potency,[12],inactive
same,Potency,[13],inactive
same,Potency,[14],inactive
same,Potency,[15],inactive
same,Potency,[19],inactive
same,Potency,[16],inactive
same,Potency,[17],inactive
same,Potency,[18],inactive
c1ccc2nc(N3CCNCC3)ccc2c1,Potency,[1],inactive
same,Potency,[2],inactive
same,max response,[3],-17.1%
same,Potency,[4],inactive
same,Potency,[5],inactive
same,Potency,[6],inactive
same,Potency,[20],inactive
same,Potency,[8],inactive
same,Potency,[9],inactive
same,Potency,[10],inactive
same,Potency,[12],inactive
same,Potency,[13],inactive
same,Potency,[14],inactive
same,Potency,[15],inactive
same,Potency,[19],inactive
same,Potency,[16],inactive
same,Potency,[17],inactive
same,Potency,[18],inactive
Cc1ccn2nc(S(=O)(=O)Nc3c(F)cccc3F)nc2n1,Potency,[1],inactive
same,Potency,[2],inactive
same,max response,[3],12.5%
same,Potency,[4],inactive
same,Potency,[5],inactive
same,Potency,[6],inactive
same,Potency,[7],inactive
same,Potency,[8],inactive
same,Potency,[9],inactive
same,Potency,[10],inactive
same,Potency,[12],inactive
same,Potency,[13],inactive
same,Potency,[14],inactive
same,Potency,[15],inactive
same,Potency,[17],inactive
same,Potency,[18],inactive
Cc1c([N+](=O)[O-])cc2c(c1[N+](=O)[O-])C(C)(C)CC2(C)C,Potency,[1],inactive
same,Potency,[2],inactive
same,max response,[3],-1.57%
same,Potency,[4],inactive
same,Potency,[5],inactive
same,Potency,[6],inactive
same,Potency,[20],inactive
same,Potency,[7],inactive
same,Potency,[8],inactive
same,Potency,[10],inactive
same,Potency,[11],inactive
same,Potency,[13],inactive
same,Potency,[14],inactive
same,Potency,[15],inactive
same,Potency,[16],inactive
same,Potency,[17],inactive
same,Potency,[18],inactive
C=CCBr,Potency,[1],inactive
same,Potency,[2],inactive
same,max response,[3],0.528%
same,Potency,[4],inactive
same,Potency,[5],inactive
same,Potency,[6],inactive
same,Potency,[7],inactive
same,Potency,[8],inactive
same,Potency,[9],inactive
same,Potency,[10],inactive
same,Potency,[11],inactive
same,Potency,[13],inactive
same,Potency,[14],inactive
same,Potency,[15],inactive
same,Potency,[19],inactive
same,Potency,[17],inactive
